Experimental data: PubChem BioAssay AID1159580 (chemical genetic matrix, 2015)
Values joined by “and” are separate entries in the source; they are usually repeats but may differ in a detail not shown here. Equal values may be shown once. The whole screen tested about 5,500 compounds, of which about 2,000 (36%) were called active. About 18% were inconclusive and are not listed. Rule as the data show it: active = normalized growth mostly below about 0.91 (no sharp cut-off); inconclusive = no clear call, values can overlap the other calls; inactive = mostly above about 0.92. The list shows a part of the results.

Experiment: chemical genetic growth profiling, strain panel (AID 1159580);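 also: tested at 20 µM; growth read once vehicle control cultures reached saturation at 30 °C; 1 = growth at the plate median or of vehicle wells; lower values mean less growth of the strain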
Conditions: S. cerevisiae deletion strains, growth OD

Measured: normalized growth

COC(=O)C(O)c1ccccc1 (stereo unspecified)
inactive: locus YAL021C, strain ccr4, hits give low values 1.02 | locus YAL026C, strain drs2, hits give low values 1.01 | locus YAL030W, strain snc1, hits give low values 0.984 | locus YBL061C, strain skt5, hits give low values 0.996 | locus YBR009C, strain hhf1, hits give low values 1.01 | locus YBR021W, strain FUR4, hits give low values 1.06 | locus YBR023C, strain chs3, hits give low values 1.01 | locus YBR171W, strain sec66, hits give low values 0.99 | locus YBR229C, strain ROT2, hits give low values 0.999 | locus YBR231C, strain swc5, hits give low values 0.961 | locus YBR279W, strain paf1, hits give low values 0.999 | locus YCL011C, strain gbp2, hits give low values 1.02 | locus YCL016C, strain dcc1, hits give low values 1.02 | locus YCL029C, strain bik1, hits give low values 0.982 | locus YCL069W, strain vba3, hits give low values 1 | locus YCR088W, strain abp1, hits give low values 0.99 | locus YDL005C, strain med2, hits give low values 0.984 | locus YDL035C, strain GPR1, hits give low values 1.05 | locus YDL040C, strain nat1, hits give low values 0.991 | locus YDL074C, strain BRE1, hits give low values 1.05 | locus YDL101C, strain DUN1, hits give low values 0.977 | locus YDL134C, strain PPH21, hits give low values 0.964 | locus YDL185W, strain tfp1, hits give low values 0.949 | locus YDL192W, strain arf1, hits give low values 1.01 | locus YDR001C, strain nth1, hits give low values 0.99 | locus YDR069C, strain doa4, hits give low values 0.996 | locus YDR101C, strain arx1, hits give low values 1.05 | locus YDR137W, strain rgp1, hits give low values 1.01 | locus YDR159W, strain sac3, hits give low values 0.973 | locus YDR162C, strain NBP2, hits give low values 0.975 | locus YDR195W, strain ref2 0.909 | locus YDR297W, strain sur2, hits give low values 0.992 | locus YDR318W, strain mcm21, hits give low values 0.985 | locus YDR334W, strain swr1, hits give low values 0.98 | locus YDR335W, strain msn5, hits give low values 1.01 | locus YDR388W, hits give low values 0.973 | locus YDR392W, strain spt3, hits give low values 1.02 | locus YDR502C, strain sam2, hits give low values 0.969 | locus YEL003W, strain gim4, hits give low values 0.99 | locus YEL037C, strain rad23, hits give low values 0.992 | locus YEL061C, strain CIN8 (second series), hits give low values 0.983 | locus YEL061C, strain CIN8, hits give low values 0.991 | locus YER015W, strain faa2, hits give low values 1.01 | locus YER016W, strain bim1, hits give low values 0.993 | locus YER110C, hits give low values 0.984 | locus YER111C, strain swi4, hits give low values 0.981 | locus YER155C, strain BEM2 (second series), hits give low values 0.978 | locus YER155C, strain BEM2, hits give low values 0.988 | locus YER167W, strain BCK2, hits give low values 1.01 | locus YFR010W, strain ubp6, hits give low values 0.974 | locus YGL078C, strain dbp3, hits give low values 0.974 | locus YGL086W, strain mad1, hits give low values 0.996 | locus YGL167C, strain pmr1, hits give low values 0.995 | locus YGL173C, strain kem1, hits give low values 0.981 | locus YGL227W, strain vid30, hits give low values 1 | locus YGL240W, strain doc1, hits give low values 0.99 | locus YGL248W, strain PDE1, hits give low values 0.983 | locus YGL253W, strain hxk2, hits give low values 0.983 | locus YGR078C, strain PAC10, hits give low values 0.974 | locus YGR135W, strain pre9, hits give low values 0.941 | locus YGR229C, strain SMI1, hits give low values 0.961 | locus YGR252W, strain gcn5, hits give low values 1.02 | locus YHR013C, strain ard1, hits give low values 1 | locus YHR027C, strain rpn1, hits give low values 0.986 | locus YHR030C, strain SLT2, hits give low values 1.02 | locus YHR079C, strain IRE1 (second series), hits give low values 0.971 | locus YHR079C, strain IRE1, hits give low values 0.996 | locus YHR094C, strain hxt1, hits give low values 0.983 | locus YHR129C, strain ARP1, hits give low values 0.993 | locus YHR142W, strain chs7, hits give low values 1.02 | locus YHR200W, strain rpn10, hits give low values 0.963 | locus YIL066C, strain RNR3, hits give low values 1.02 | locus YIL073C, strain SPO22, hits give low values 0.977 | locus YIL125W, strain kgd1, hits give low values 1 | locus YIR030C, strain dcg1, hits give low values 0.975 | locus YJL092W, strain hpr5, hits give low values 0.991 | locus YJL095W, strain BCK1 (second series), hits give low values 0.985 | locus YJL095W, strain BCK1, hits give low values 0.963 and 1.01 | locus YJL115W, strain asf1, hits give low values 0.981 | locus YJL129C, strain trk1, hits give low values 0.992 | locus YJL134W, strain LCB3, hits give low values 0.992 | locus YJL154C, strain vps35, hits give low values 0.986 | locus YJL164C, strain tpk1, hits give low values 1.03 | locus YJL166W, strain qcr8, hits give low values 1.04 | locus YJL168C, strain set2, hits give low values 0.976 | locus YJL187C, strain SWE1 (second series), hits give low values 0.98 | locus YJL187C, strain SWE1, hits give low values 0.997 | locus YJR043C, strain POL32, hits give low values 1.09 | locus YJR066W, strain TOR1, hits give low values 0.939 | locus YKL009W, strain mrt4, hits give low values 1.05 | locus YKL068W, hits give low values 0.982 | locus YKL085W, strain MDH1 (second series), hits give low values 0.976 | locus YKL085W, strain MDH1, hits give low values 0.976 | locus YKL160W, strain elf1, hits give low values 1.04 | locus YKL190W, strain CNB1, hits give low values 0.975 | locus YKR001C, strain vps1, hits give low values 1.02 | locus YKR026C, strain gcn3, hits give low values 0.981 | locus YKR091W, strain srl3, hits give low values 0.993 | locus YLL001W, strain dnm1, hits give low values 0.985 | locus YLL026W, hits give low values 0.991 | locus YLL041C, strain sdh2, hits give low values 1.02 | locus YLR027C, strain aat2, hits give low values 1.02 | locus YLR039C, strain RIC1, hits give low values 1 | locus YLR058C, strain SHM2, hits give low values 1.01 | locus YLR102C, strain apc9, hits give low values 0.981 | locus YLR113W, strain HOG1, hits give low values 0.983 | locus YLR221C, strain rsa3, hits give low values 0.999 | locus YLR258W, strain gsy2, hits give low values 1.02 | locus YLR262C, strain YPT6 (second series), hits give low values 1.05 | locus YLR268W, strain sec22, hits give low values 1.03 | locus YLR320W, strain mms22, hits give low values 0.999 | locus YLR342W, strain FKS1, hits give low values 1 | locus YLR357W, strain rsc2, hits give low values 0.983 | locus YLR370C, strain arc18, hits give low values 0.994 | locus YLR371W, strain rom2, hits give low values 0.983 | locus YLR384C, strain iki3, hits give low values 0.98 | locus YLR418C, strain cdc73, hits give low values 0.953 | locus YML016C, strain PPZ1, hits give low values 0.977 | locus YML032C, strain rad52, hits give low values 1.01 | locus YML120C, strain ndi1, hits give low values 1.01 | locus YML124C, strain tub3, hits give low values 0.988 | locus YMR058W, strain fet3, hits give low values 1 | locus YMR078C, strain ctf18, hits give low values 0.974 | locus YMR125W, strain sto1, hits give low values 0.998 | locus YMR129W, hits give low values 0.995 | locus YMR205C, strain PFK2, hits give low values 1.02 | locus YMR223W, strain ubp8, hits give low values 0.975 | locus YMR231W, strain pep5, hits give low values 0.977 | locus YMR307W, strain GAS1, hits give low values 1.22 | locus YNL067W, strain RPL9B, hits give low values 0.965 | locus YNL071W, strain lat1, hits give low values 1.01 | locus YNL153C, strain GIM3, hits give low values 0.964 | locus YNL183C, strain NPR1, hits give low values 0.946 | locus YNL209W, strain ssb2, hits give low values 1.01 | locus YNL233W, strain BNI4, hits give low values 0.993 | locus YNL248C, strain rpa49, hits give low values 0.983 | locus YNL250W, strain rad50, hits give low values 0.943 | locus YNL271C, strain bni1, hits give low values 0.968 | locus YNL298W, strain CLA4, hits give low values 0.989 | locus YNL307C, strain MCK1, hits give low values 0.985 | locus YNL322C, strain KRE1 (second series), hits give low values 0.992 | locus YNR049C, strain mso1, hits give low values 0.993 | locus YNR052C, strain pop2, hits give low values 0.975 | locus YOL012C, strain htz1 0.732 | locus YOL147C, strain pex11, hits give low values 0.986 | locus YOR001W, strain rrp6, hits give low values 0.964 | locus YOR061W, strain CKA2, hits give low values 1.02 | locus YOR069W, strain VPS5, hits give low values 0.992 | locus YOR070C, strain gyp1, hits give low values 1.01 | locus YOR080W, strain dia2, hits give low values 0.98 | locus YOR083W, strain WHI5, hits give low values 1.05 | locus YOR106W, strain vam3, hits give low values 1.02 | locus YOR136W, strain idh2, hits give low values 0.989 | locus YOR144C, strain elg1, hits give low values 0.998 | locus YOR184W, strain ser1, hits give low values 1.09 | locus YOR231W, strain MKK1, hits give low values 1.01 | locus YOR265W, strain rbl2, hits give low values 0.998 | locus YOR270C, strain vph1, hits give low values 1.01 | locus YOR290C, strain snf2, hits give low values 1.06 | locus YOR316C, strain cot1, hits give low values 0.966 | locus YPL051W, strain arl3, hits give low values 0.979 | locus YPL078C, strain atp4, hits give low values 1.04 | locus YPL106C, strain sse1, hits give low values 0.997 | locus YPL240C, strain hsp82, hits give low values 0.993 | locus YPL241C, strain CIN2, hits give low values 0.986 | locus YPL256C, strain CLN2, hits give low values 0.978 | locus YPR119W, strain clb2, hits give low values 0.952 | locus YPR141C, strain kar3, hits give low values 0.961 | locus YPR163C, strain tif3, hits give low values 0.983 | locus YPR167C, strain met16, hits give low values 0.979 | strain wtn01, hits give low values 1.01
